Screens as filed in PubChem.
Compounds with a hit are over-represented: about 1.3% of the library has one in this group of screens.
LYPLA2 inh: LYPLA2 (human) inhibition in PME1 counter-screen | AID 2177 | 0.38% of 320,000 active | recombinant LYPLA2, FP-Rh probe fluorescence polarization | O95372 | inhibition, % at 5.9 µM;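 active = inhibition above the screen-wide mean plus 3 SD, limit set per campaign, cut at about 26% in these data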
ZTA counter: ZTA (EBV) inhibition in EBNA-1 counter-screen; P03206; 0.15% of 320,000 active; AID 2234; inhibition, % at 11 µM; ZTA-DNA binding, fluorescence polarization; in the data active = inhibition above about 33%
Target sequence (P03206 whole entry, looked up): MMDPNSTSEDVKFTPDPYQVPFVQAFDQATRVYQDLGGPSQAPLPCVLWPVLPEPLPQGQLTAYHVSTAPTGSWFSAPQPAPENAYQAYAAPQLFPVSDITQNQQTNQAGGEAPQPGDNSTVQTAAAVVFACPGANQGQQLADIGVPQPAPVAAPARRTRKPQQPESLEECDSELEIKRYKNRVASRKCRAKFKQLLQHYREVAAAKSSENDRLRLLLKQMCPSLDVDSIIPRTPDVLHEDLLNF
PREPL inhibitor: inhibitors of human prolyl oligopeptidase-like enzyme PREPL. Q4J6C6. recombinant PREPL, fluorescence polarization activity-based probe. inhibition, % at 5.96 µM. 0.68% of 320,000 active. AID 2751; in the data active = inhibition above about 43%
EBNA-1 inh: blocks EBNA-1 binding to DNA | inhibition, % at 14.8 µM | EBNA-1 DNA binding, fluorescence polarization | AID 1950 | 0.34% of 300,000 active; in the data active = inhibition above about 28%
LYPLA1 counter: LYPLA1 (human) inhibition in PME1 counter-screen. O75608. recombinant LYPLA1, FP-Rh probe fluorescence polarization. inhibition, % at 5.9 µM. 0.16% of 320,000 active;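 active = inhibition above the mean of all tested compounds plus 3 SD, set per campaign, cut at about 14% in these data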;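 note: inhibitors block serine hydrolase probe labeling of LYPLA1 so polarization falls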
Target sequence (O75608 whole entry, looked up): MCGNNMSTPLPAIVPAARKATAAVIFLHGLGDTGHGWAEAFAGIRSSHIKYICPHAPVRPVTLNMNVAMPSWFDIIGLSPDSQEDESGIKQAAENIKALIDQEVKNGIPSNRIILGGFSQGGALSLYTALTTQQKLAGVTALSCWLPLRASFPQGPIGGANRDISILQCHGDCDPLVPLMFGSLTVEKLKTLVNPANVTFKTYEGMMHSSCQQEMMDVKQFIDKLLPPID
EBNA-1 inh conf: EBNA-1 (EBV) inhibition, confirmation. shares compounds with EBNA-1 inh. Recombinant EBNA-1 DBD, Cy5-DNA fluorescence polarization. inhibition, % at 14.8 µM. 35% of 830 active. AID 2292;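 active = mean inhibition across replicates above a set limit taken from the earlier primary screen, cut at about 28% in these data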
ZTA DNA inh trip: ZTA (EBV) inhibition, triplicate counter-screen | Zta-ZRE DNA binding, Cy5 fluorescence polarization | inhibition, % at 11.1 µM | AID 2328 | 830 tested, under 10 active | shares compounds with EBNA-1 inh;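 active = mean inhibition over triplicates above a set limit taken from the primary EBNA-1 screen, cut at about 37% in these data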;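 note: purified full length Zta protein with Cy5 labeled ZRE DNA probe; inhibitors lower polarization by freeing the labeled DNA probe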
Of the large screens only hits and unclear results are named; the others gave an inactive call (follow-up assays come after a bar, where shown).

O=C(Oc1ccc2c(-c3ccccc3)cc(=O)oc2c1)c1cccs1	none
O=C1NC(=O)c2cc(Br)cc3cccc1c23	none
Cc1cccc(COC(=O)Nc2ccc(NC(=O)c3ccccc3Cl)cc2)c1	EBNA-1 inh 48 | EBNA-1 inh conf inactive | ZTA DNA inh trip inactive
COc1cccc2c1-c1c(O)cccc1C2=O	none
Cc1[nH]c2ccccc2c1/C=C/C(=O)c1ccncc1	EBNA-1 inh 38 | EBNA-1 inh conf inactive | ZTA DNA inh trip inactive
Cc1ccc2nc(-c3ccc(SCC(=O)O)nc3)[nH]c2c1	none
CCn1cc(CN2CCC(C(=O)Nc3ccc(Oc4cccnc4)cc3)CC2)cn1	none
Cn1nnnc1SCc1ccc(C(=O)Nc2ccc(Br)cc2)cc1	EBNA-1 inh 39 | EBNA-1 inh conf inactive | ZTA DNA inh trip inactive
COc1ccc(N2CCN(C(=S)Nc3ccc(F)cc3)CC2)cc1	EBNA-1 inh 34 | EBNA-1 inh conf inactive | ZTA DNA inh trip inactive
O=C(Nn1cnc2ccccc2c1=O)c1ccccc1Cl	none
CCCNC(=O)C(Cc1ccc(F)cc1)NC(=O)c1ccc(C#N)cc1 (stereo not drawn)	none (no result: EBNA-1 inh)
COc1ccccc1-c1cc(C(F)(F)F)nc(NCc2ccco2)n1	EBNA-1 inh 40 | EBNA-1 inh conf inactive | ZTA DNA inh trip inactive
CCOc1ccc(C(=O)NCCCCNC(=O)c2ccc(OCC)cc2)cc1	EBNA-1 inh 28 | EBNA-1 inh conf inactive | ZTA DNA inh trip inactive
Cc1cccc(NC(=O)CSc2ccc(-c3cccs3)nn2)c1C	EBNA-1 inh 29 | EBNA-1 inh conf inactive | ZTA DNA inh trip inactive
CCC(CC)=N/N=C/c1c(O)n(CC)c2cc(C3=NNC(=O)CC3)ccc12	none
COc1ccc2[nH]c3nc(SCc4nnc(-c5ccc(C)cc5)o4)nnc3c2c1	EBNA-1 inh 55 | EBNA-1 inh conf 40 | ZTA DNA inh trip inactive
O=C(O)CSc1c2c(nc3cc(C(=O)Nc4ccc(F)c(Cl)c4)ccc13)CCCC2	none
O=C(Nc1ccc(Oc2ccc3c(c2)C(=O)N(c2ccc(O)cc2)C3=O)cc1)c1cccs1	EBNA-1 inh 28 | EBNA-1 inh conf 55 | ZTA DNA inh trip inactive
Nc1nnc(SCC(=O)NC2CCCCCC2)s1	none
NC(=O)CC(NC(=O)c1ccc(Br)cc1)c1ccc(N2CCN(c3ccc(F)cc3)CC2)c([N+](=O)[O-])c1 (stereo not drawn)	none
Cc1ccccc1C(=O)N1CCN(c2ccc(NC(=S)NC(=O)c3ccco3)cc2)CC1	none
Cc1ccc(C(=O)Nc2ccc(N3CCN(C)CC3)cc2)cc1C	none
CC(=O)Nc1ccc(NC(=O)CSc2ccc(-c3cccs3)nn2)cc1	EBNA-1 inh 41 | EBNA-1 inh conf 38 | ZTA DNA inh trip inactive
Cc1ccc(NC(=O)CN2C(=O)N/C(=C/c3cccn3-c3ccc(C(=O)O)cc3)C2=O)cc1	EBNA-1 inh 37 | EBNA-1 inh conf inactive | ZTA DNA inh trip 40
Cc1cccc(OCC(=O)N/N=C\C=C\c2ccc3c(c2)OCO3)c1C	EBNA-1 inh 59 | EBNA-1 inh conf 80 | ZTA DNA inh trip inactive
C#Cc1ccc([C@H]2C=C(C(=O)N3CCN(Cc4ccccc4)CC3)O[C@@H](OCc3ccc(CO)cc3)C2)cc1	none
Cc1nn(CC(=O)NCc2cccc3ccccc23)c(=O)c2ccccc12	EBNA-1 inh 31 | EBNA-1 inh conf inactive | ZTA DNA inh trip inactive
COc1ccccc1C(=O)NC(=O)CSc1nnc(C)s1	none
CC1CCN(S(=O)(=O)c2ccc(NC(=O)Cn3nnc(-c4ccccc4)n3)cc2)CC1	EBNA-1 inh 30 | EBNA-1 inh conf inactive | ZTA DNA inh trip inactive
CC(=O)Nc1ccc(NC(=O)c2cc(=O)c3cc(C)c(C)cc3o2)cc1	EBNA-1 inh 73 | EBNA-1 inh conf 35 | ZTA DNA inh trip inactive
COc1cccc(CNC(=O)c2cc3oc4ccccc4c3n2C)c1OC	EBNA-1 inh 32 | EBNA-1 inh conf inactive | ZTA DNA inh trip inactive
O=C1NC(Cc2c[nH]c3ccccc23)C(=O)N1CCOc1ccc(F)cc1 (stereo not drawn)	none
Cc1ccc(-n2c(=O)c3ccc(C(=O)NCc4ccco4)cc3n(Cc3ccccc3C#N)c2=O)cc1	EBNA-1 inh 50 | EBNA-1 inh conf inactive | ZTA DNA inh trip inactive
COc1ccc(CCNC(=O)CC(=O)N/N=C/c2ccc(Br)cc2)cc1OC	none
CC(C)(C)c1ccc(Cn2c(=N)n(CC(O)c3ccco3)c3ccccc32)cc1 (stereo not drawn)	none
COc1ccc(Cl)cc1NC(=O)CN1CCN(S(=O)(=O)c2ccc(F)cc2)CC1	EBNA-1 inh 44 | EBNA-1 inh conf 91 | ZTA DNA inh trip inactive
COC(=O)COc1ccc(/C=N/NC(=O)c2ccc(N(Cc3ccccc3)S(C)(=O)=O)cc2)cc1	EBNA-1 inh 67 | EBNA-1 inh conf inactive | ZTA DNA inh trip inactive
COc1ccc2cc(/C=N/NC(=O)CN(c3ccccc3)S(=O)(=O)c3ccccc3)c(Cl)nc2c1	EBNA-1 inh 35 | EBNA-1 inh conf inactive | ZTA DNA inh trip inactive
Cc1nn(-c2ccccc2C(=O)O)c(=O)c2ccccc12	none
O=C(O)CN1C(=O)c2ccc(Oc3ccc([N+](=O)[O-])cc3)cc2C1=O	none
O=C(O)c1cc(NN=Nc2cccc(S(=O)(=O)O)c2)cc([N+](=O)[O-])c1	none
O=C(CN1CCN(c2ccccn2)CC1)Nc1ccc(Cl)c(C(F)(F)F)c1	none
Cc1ccc(NC(=O)/C(C#N)=C/c2cn(CC(=O)NCc3ccco3)c3ccccc23)cc1C	none
CC(C)Cn1cc(C(=O)NCc2cccs2)c2c3ccccc3n(C)c2c1=O	EBNA-1 inh 38 | EBNA-1 inh conf inactive | ZTA DNA inh trip inactive
COc1ccc(C2CC(c3ccc(F)cc3)Nc3nc(N)nn32)cc1 (stereo not drawn)	none
CCC(=O)Nc1cccc(NC(=S)NC(=O)c2cc3ccccc3o2)c1	EBNA-1 inh 31 | EBNA-1 inh conf inactive | ZTA DNA inh trip inactive
COCCn1c(N)c(C(=S)NC(=O)c2cccs2)c(=O)[nH]c1=O	none
O=C(NN1C(=O)c2ccc3c4c(ccc(c24)C1=O)CC3)c1ccc(Br)cc1	EBNA-1 inh 55 | EBNA-1 inh conf inactive | ZTA DNA inh trip inactive
Cc1cccc(C)c1NC(=O)CN1C(=O)S/C(=C\c2cccn2-c2cccc(C(=O)O)c2)C1=O	none
C[C@H](CO)N1C[C@H](C)[C@@H](CN(C)S(C)(=O)=O)Oc2ccc(N(C)C)cc2C1=O	none (no result: LYPLA2 inh, ZTA counter, EBNA-1 inh, LYPLA1 counter)
COc1ccc(CC(=O)Nc2sccc2C#N)cc1S(=O)(=O)N1CCOCC1	none
COc1ccc(-n2nnnc2SCC(=O)c2ccc3c(c2)OCCO3)cc1	EBNA-1 inh 28 | EBNA-1 inh conf inactive | ZTA DNA inh trip inactive
Cc1ccc(OCc2nnc(NC(=O)c3ccco3)s2)c(C)c1	EBNA-1 inh 46 | EBNA-1 inh conf inactive | ZTA DNA inh trip inactive
COc1ccc(N(CC(=O)N/N=C/c2cc3ccc(OC)cc3nc2Cl)S(=O)(=O)c2ccccc2)cc1	none
COc1ccccc1C1c2ccc3ccccc3c2Oc2ncn(CCN(C)C)c(=N)c21 (stereo not drawn)	none
